Assay results reported in PubChem BioAssay AID620 (Sanford-Burnham Center for Chemical Genomics, 2007).
In all, about 87,000 compounds went through this assay and about 360 (0.41%) were called active. The full list was thinned out, with actives kept by preference. Values without a mark were called inactive. No stated cut-off is given here; in the data, active means cytotoxicity above about 50%; inactive means the rest.

Experiment: HT1080 cell viability loss – fluorescence readout (AID 620);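 further: cells exposed to compound overnight then 4 h with Alamar Blue; 0% = vehicle DMSO and 100% = killing control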
Details: at 10 µM, hits give high values
With `CC(C)c1cc(Nc2cccc(O)c2)cc(C(C)C)c1O` the cytotoxicity was 2%.
`Cc1cc(=O)oc2cc(OCC3CC(c4ccc(Cl)cc4)=NO3)ccc12` (configuration not stated) showed a cytotoxicity of -6.9%.
In the case of `O=C(NCc1cccs1)C1CCN(c2ccc(S(=O)(=O)N3CCOCC3)cc2Cl)CC1`, the cytotoxicity is reported as 67.8% (active).
Molecule `CC1=CC(C)(C)N(C(=O)CN2C(=O)c3ccccc3C2=O)c2ccccc21` has a cytotoxicity of 12.7%.
Molecule `CCCCn1c(SCC(=O)N2CCC(C)CC2)nc2cc(S(N)(=O)=O)ccc21` has a cytotoxicity of 27.9%.
For `Cc1nc2c(sc3nc4c(cc32)COC(C)(C)C4)c(=O)n1CC(=O)NCc1ccco1`, the cytotoxicity was 55.6% (active).
In the case of `FC(F)(F)c1ccc(N2CCN(c3ncnc4c3nnn4Cc3ccccc3Cl)CC2)cc1`, the cytotoxicity is reported as -17.6%.
In the case of `CCOC(=O)c1ccc(N=CC2=C(O)CC(c3ccco3)CC2=O)cc1` (configuration not stated), the cytotoxicity is reported as -1.5%.
`COc1ccc(CNC(=O)CSc2nc(-c3ccccc3)cc(-c3cccs3)c2C#N)cc1` showed a cytotoxicity of -13.6%.
`Cc1c(C(=O)OCC2CCCO2)[nH]c2c1C(=O)CC(c1ccc(N(C)C)cc1)C2` (configuration not stated) showed a cytotoxicity of -2.7%.
With `COc1cc(C(=O)N2CCN(c3cccc(C)c3C)CC2)cc(OC)c1OC` the cytotoxicity was 62.4% (active).
Work on `CCCOCCOC(=O)c1[nH]c2c(c1C)C(=O)CC(c1cc(OC)ccc1OC)C2` (configuration not stated) yielded a cytotoxicity of 1.3%.
In the case of `CC(=O)N1CCCc2cc(S(=O)(=O)N(CC(C)C)CC(C)C)ccc21`, the cytotoxicity is reported as -25.7%.
`CC(C(=O)N=c1sc2ccccc2n1C)N1C(=O)C2CC=CCC2C1=O` (configuration not stated) gave a cytotoxicity of -11%.
With `COc1ccccc1OCCCn1cc(C#N)c2ccccc21` the cytotoxicity was 76.4% (active).
`Cc1onc(-c2c(F)cccc2Cl)c1C(=O)OCn1nnc2ccccc2c1=O` showed a cytotoxicity of -0.3%.
With `COC(=O)c1ccccc1S(=O)(=O)Nc1ccc(OC)nc1` the cytotoxicity was 13%.
With `CCn1ncc(C2=NOC(C(=O)Nc3ccc(C)cc3)C2)c1C` (configuration not stated) the cytotoxicity was 7.8%.
Work on `CCOC(=O)c1ccccc1NS(=O)(=O)c1ccc(C)cc1` yielded a cytotoxicity of 6.9%.
Work on `CCCCn1c(N)c(N(CC)C(=O)c2ccc3c(c2)S(=O)(=O)c2ccccc2C3=O)c(=O)[nH]c1=O` yielded a cytotoxicity of -1.2%.
For `CCOc1ccc(C2=Nn3c(nnc3-c3ccccc3OC)SC2)cc1`, the cytotoxicity was 62.9% (active).
For `O=C(O)CSc1cccc2cccc(C(=O)O)c12`, the cytotoxicity was 3.5%.
For `COC(=O)NCC(c1cccnc1)N1CCOCC1` (configuration not stated), the cytotoxicity was 2.8%.
`Cc1ccc2cc(-c3noc(C4CCCCC4)n3)c(=O)[nH]c2c1` gave a cytotoxicity of -0.9%.
In the case of `COc1ccccc1NC(=O)N(Cc1ccco1)Cc1cc2cc(C)cc(C)c2[nH]c1=O`, the cytotoxicity is reported as 3.9%.
Molecule `Cc1ccc(NC2=NCC(=O)N2Cc2ccccc2)c(C)c1` has a cytotoxicity of -14.9%.
In the case of `Cc1nn(Cc2n[nH]c(=S)n2Cc2ccccc2)c(C)c1Cl`, the cytotoxicity is reported as -7%.
With `Cc1ccc(N2CCN(S(=O)(=O)c3ccc(F)cc3)CC2)c(C)c1` the cytotoxicity was -3.9%.
For `CCCOc1c(OC)cccc1C1CC(=O)Nc2cc3c(cc21)OCO3` (configuration not stated), the cytotoxicity was -2.6%.
In the case of `COC(=O)c1sc(N)c(C(=O)OC)c1COC(=O)c1c(C)noc1C`, the cytotoxicity is reported as 50.8% (active).
In the case of `COc1ccccc1N1CCN(C(=O)c2cc3sccc3n2C)CC1`, the cytotoxicity is reported as -5.4%.
Work on `Cn1cc(S(=O)(=O)NCc2cccs2)c(=O)n(C)c1=O` yielded a cytotoxicity of 0.5%.
`Cc1cccc(C)c1NC(=O)CSc1nc(-c2ccco2)cc(C(F)(F)F)n1` gave a cytotoxicity of 3.3%.
For `COc1ccc(N/N=C(/Oc2ccc([N+](=O)[O-])cc2)C(C)=O)cc1`, the cytotoxicity was 5.4%.
Work on `Cc1nnc(SCC(=O)Nc2cc(C(F)(F)F)ccc2N2CCOCC2)o1` yielded a cytotoxicity of 7%.
In the case of `COc1ccc(C(=O)N2CCN(C(=O)c3cc(OC)c(OC)c(OC)c3)CC2)cc1`, the cytotoxicity is reported as -0.7%.
`COc1ccc([C@@H]2Sc3ccccc3N(CCN(C)C)C(=O)[C@@H]2OC(C)=O)cc1` gave a cytotoxicity of 31.1%.
`CC(=O)N1[C@H](Cc2ccccc2)C=C[C@]1(C)C(=O)O` gave a cytotoxicity of 6.6%.
In the case of `Cc1cc(C(=O)NCCN2CCN(c3cccc(Cl)c3)CC2)n(-c2ccccc2)n1`, the cytotoxicity is reported as 55.9% (active).
For `Brc1ccc(C2=Nn3c(nnc3-c3n[nH]c4c3CCC4)SC2)cc1`, the cytotoxicity was 56.3% (active).
For `COc1cccc(C(c2sc3nc(C)nn3c2O)N2CCc3ccccc3C2)c1` (configuration not stated), the cytotoxicity was -7.4%.
In the case of `C=C(C)COc1ccc(-c2n[nH]c(C)c2-c2ccc(OC)cc2)c(O)c1`, the cytotoxicity is reported as -14.1%.
For `c1ccc(CNCCN2CCNCC2)nc1`, the cytotoxicity was 6.5%.
`Cc1ccccc1NS(=O)(=O)c1cc(S(C)(=O)=O)ccc1Cl` showed a cytotoxicity of -10.1%.
`CN(C)S(=O)(=O)c1cccc(-c2nnc(-c3ccccc3)o2)c1` showed a cytotoxicity of -8%.
`Cc1oc2cc(O)cc(C)c2c(=O)c1-c1cnn(-c2ccccc2)c1` gave a cytotoxicity of 33.9%.
With `COc1ccccc1N1CCN(c2nc(C)nc3c2oc2ccccc23)CC1` the cytotoxicity was 74.7% (active).
Molecule `Cc1cc(=O)oc(C)c1C(=O)N1CCN(c2ccc(F)cc2)CC1` has a cytotoxicity of 5.9%.
Molecule `Oc1ccc(CN2CCc3ccccc3C2)c2cccnc12` has a cytotoxicity of 33.5%.
With `CCNC(=O)CSc1nnc(-c2ccc(OC)cc2)n1CC(C)C` the cytotoxicity was -18.3%.
`Nc1cccc(Nc2nc(OC(C(F)(F)F)C(F)(F)F)nc(OC(C(F)(F)F)C(F)(F)F)n2)c1` showed a cytotoxicity of -15.3%.
With `Cc1ccc(-c2nc(CS(=O)CC(=O)NC3CCC(C)CC3)c(C)o2)cc1` (configuration not stated) the cytotoxicity was -9.8%.
With `CCn1ncc(C2=NOC(C(=O)NCc3ccc(OC)cc3)C2)c1C` (configuration not stated) the cytotoxicity was 2%.
In the case of `COc1ccc(-c2nc(-c3ccccc3)c(-c3cc([N+](=O)[O-])ccc3C)[nH]2)cc1O`, the cytotoxicity is reported as 10.8%.
In the case of `COc1ccccc1C(=O)N1CCN(c2cccc(Cl)c2)CC1`, the cytotoxicity is reported as 53% (active).
Work on `O=C(CCn1c(=O)sc2ccccc21)NCc1ccccc1` yielded a cytotoxicity of 0%.
`CCOc1ccccc1-n1c(SCC(N)=O)nnc1-c1cccnc1` showed a cytotoxicity of 7.9%.
`Cn1c(N)c(C(=O)COC(=O)c2cc(C(F)(F)F)nc3ccccc23)c(=O)n(Cc2ccccc2)c1=O` showed a cytotoxicity of 5.9%.
Work on `Cc1ccc(S(=O)(=O)N2CCN(C(=O)CN3CCOCC3)C2c2ccccc2)cc1` (configuration not stated) yielded a cytotoxicity of 1.5%.
For `CC(C)(C)c1ccc(Oc2cccc(C3CC(=O)C(C4NCCc5ccccc54)C(=O)C3n3cncn3)c2)cc1` (configuration not stated), the cytotoxicity was -1.9%.
For `CCNc1nc(NC(C)C)nc(NS(=O)(=O)c2ccc(Cl)cc2)n1`, the cytotoxicity was -8.8%.
Work on `CCOC(=O)C1CCCN(Cc2ccccc2OCC)C1` (configuration not stated) yielded a cytotoxicity of 8.9%.
For `CCOC(=O)c1cccc(NC(=O)CSc2nnc(-c3cccnc3)n2CC)c1`, the cytotoxicity was 12.7%.
`Cc1ccc(S(=O)(=O)N(C)c2ccc(OCC(=O)OCc3c(C)noc3C)cc2)cc1` showed a cytotoxicity of 11.5%.
`Cc1ccc(Nc2nc(N3CCOCC3)c3ccccc3n2)cc1` showed a cytotoxicity of -0.4%.
In the case of `CCOC(=O)c1sc(Nc2ccccc2)nc1C`, the cytotoxicity is reported as 15%.
Molecule `Nc1ccc2nc(-c3ccccn3)[nH]c2c1` has a cytotoxicity of 18.5%.
In the case of `COc1ccc(NS(=O)(=O)Cc2ccccc2Cl)cn1`, the cytotoxicity is reported as 14.8%.
Molecule `CCC(=O)Nc1ccc(OC)cc1OC` has a cytotoxicity of -3.2%.
Work on `Cc1ccc(NC(=O)/C(C#N)=C/c2cccs2)c(C)c1` yielded a cytotoxicity of -7.9%.
Work on `O=C(NC1=NCCS1)c1ccncc1` yielded a cytotoxicity of -1.5%.
Work on `CCOC(=O)N1CCC(NC(=O)c2ccc3c(c2)sc2nc(-c4cccc(OC)c4)cn23)CC1` yielded a cytotoxicity of 11.5%.
`O=C(Nc1cccc(-c2cnc3ccccc3n2)c1)c1ccco1` showed a cytotoxicity of -2.2%.
`CCCC12CN3CC(C)(CN(C1)C3c1ccc3c(c1)OCO3)C2=O` (configuration not stated) gave a cytotoxicity of -1.1%.
`O=C(CSc1nc2ccccc2[nH]1)Nc1cc(C(F)(F)F)ccc1N1CCOCC1` gave a cytotoxicity of -2.4%.
In the case of `CCC(C(=O)c1ccc(O)cc1)c1ccccc1` (configuration not stated), the cytotoxicity is reported as -4%.
Work on `Cc1ccc(C(=O)N2CCC(C(N)=O)CC2)cc1C` yielded a cytotoxicity of -2.5%.
Work on `C[C@@H](NC(=O)c1coc(=O)c(Br)c1)c1ccccc1` yielded a cytotoxicity of 2.9%.
Work on `CCc1ccc(NC(=O)CCn2ccnc2C)cc1` yielded a cytotoxicity of -7%.
In the case of `COc1ccc(-c2nnc3n2N=C(C)CS3)cc1`, the cytotoxicity is reported as -10.3%.
In the case of `Cc1ccccc1NC(=O)CN1C(=O)NC2(CCCCC2)C1=O`, the cytotoxicity is reported as 10%.
Work on `Cc1cc(NC(=O)CCCSc2nc(-c3ccco3)cc(C(F)(F)F)n2)no1` yielded a cytotoxicity of 2.7%.
In the case of `CCCCCCCCCCCCCCCC(O)C(N)CO` (configuration not stated), the cytotoxicity is reported as 58.2% (active).
For `CCCCNC(=O)c1cc2c(=O)n3cccc(C)c3nc2n(Cc2ccccc2)c1=N`, the cytotoxicity was 19.2%.
`CCOc1ccc(NC(=O)N2CCC(NC(=O)c3ccco3)CC2)cc1` showed a cytotoxicity of 4.5%.
For `COc1ccccc1N1CCN(C(=O)C2c3ccccc3Oc3ccccc32)CC1`, the cytotoxicity was 56% (active).
For `Cc1ccc(-c2cc(NC(=O)CCl)n(-c3ccccc3)n2)cc1`, the cytotoxicity was 60.4% (active).
In the case of `N#CC1=C(N)Oc2cc(N)ccc2C1c1ccc(F)cc1` (configuration not stated), the cytotoxicity is reported as -0.8%.
With `CCOC(=O)c1c(NC(=O)CSc2nnc(-c3ccccc3C)n2C)sc(C(C)=O)c1C` the cytotoxicity was -23.9%.
In the case of `CCOC(=O)CS(=O)(=O)c1nc(-c2ccccc2)cc(C(F)(F)F)n1`, the cytotoxicity is reported as 8.3%.
In the case of `COc1cccc(NC(=O)Nc2ccc3c(c2)N(C)C(=O)CS3)c1`, the cytotoxicity is reported as 6%.
With `Cc1cc(C(=O)CSc2nnnn2C)c(C)n1-c1ccc2c(c1)OCCO2` the cytotoxicity was 13.4%.
For `O=c1[nH]c2ccccc2nc1N1CCOCC1`, the cytotoxicity was -5%.
With `O=S(=O)(c1ccc2c(c1)C(=NO)c1cc(S(=O)(=O)N3CCCCC3)ccc1-2)N1CCCCC1` the cytotoxicity was 102% (active).
`CCOC(=O)N1CCN(C(=O)c2cccn3c(=O)c4sccc4nc23)CC1` showed a cytotoxicity of -2.4%.
With `Cc1c(C(=O)OCC(C)C)[nH]c2c1C(=O)CC(c1ccco1)C2` (configuration not stated) the cytotoxicity was 63.9% (active).
Work on `CC(CN1CCOCC1)C(=O)c1ccccc1` (configuration not stated) yielded a cytotoxicity of -9.8%.
